Compound activity: PubChem, Center for Chemical Genomics, University of Michigan
This is one part of a sample in which hits are shown more often than they occur.
Dicer inh: inhibitors of human Dicer processing of pre-microRNA; Q9UPY3; cat-ELCCA pre-miR-21 Dicer processing, chemiluminescence; hits give high values; z-score at 25 µM; hit rate 6% among 47,000; AID 1347074; in the data active = z-score above about 3, passing the limit was not always enough;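 also: plate controls were vehicle for no effect and no enzyme for full effect; higher signal means more uncleaved substrate so more Dicer inhibition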
* marks the source's active call; other numbers are inactive results.

SMILES | Dicer inh
C=CCOc1ccc(C(Nc2ccccn2)c2ccc3ccc(C)nc3c2O)cc1 (centres undefined) | 0.31
Cc1nn(-c2ccccc2)nc1C(=O)ONC(=O)c1ccccc1 | -0.38
O=C(c1ccco1)N(c1cc2sc(=O)oc2c2ccccc12)S(=O)(=O)c1ccccc1 | -3.8
O=C(CC1(O)C(=O)N(CCc2ccccc2)c2ccc(Br)cc21)c1ccco1 (centres undefined) | 2.6
Cc1cc(C)c2nc(C3C(=O)c4ccccc4C3=O)ccc2c1 | -1.2
CC(c1ccccc1)n1c(SCC(=O)N2CCOCC2)n[nH]c1=O (centres undefined) | 13*
COc1cccc(C2C(C#N)=C(N)Oc3n[nH]c(C(C)(C)C)c32)c1 (centres undefined) | -1.6
N#Cc1nc(COc2cccc(Cl)c2)oc1NCc1cccnc1 | 3.8*
COc1ccc(N2C(=O)CC(Sc3nc4c(cc3C#N)CCCC4)C2=O)cc1 (centres undefined) | 2.3
Cc1cc(C)c2c(n1)sc1c(SCc3ccccc3Cl)ncnc12 | 0.09
CCCCCCCc1c(O)c2cccc3c2n(c1=O)CCC3 | -0.37
CCn1nc(-c2cccs2)cc1C(=O)NC(C)C | -0.72
CN(C)C(=O)c1c(NC(=O)c2ccccc2)sc2c1CCCC2 | -0.15
COc1ccc(-c2cc(-c3ccc(OC)cc3)nc(NS(=O)(=O)c3ccc(NC(C)=O)cc3)n2)cc1 | -0.58
CSC1=C(C#N)C(=O)NC(c2cccc3ccccc23)S1 (centres undefined) | 0.89
Cc1ccc(C2C(C#N)=C3N=C(N)c4ccccc4N3C3=C2C(=O)CCC3)cc1 (centres undefined) | 2.5
O=C1NCCCCC1NS(=O)(=O)c1ccc(-c2ccccn2)s1 (centres undefined) | -0.57
CC(=O)c1ccccc1C(=O)c1ccccc1 | -1.2
O=C(O)C1CC(=O)N(C2Cc3ccccc3C2)C1 (centres undefined) | -0.05
CCOC(=O)Nc1ccc2c(c1)N(C(=O)N1CCN(C)CC1)c1ccccc1CC2 | 1.2
Cc1cc(Sc2nnc(N)s2)c2ccccc2n1 | -0.49
Cc1cc2nc(-c3cccc(Br)c3)cc(C(F)(F)F)n2n1 | -1.5
Cc1ccc(O)c(-c2ccnc3cc(-c4ccccc4)nn23)c1 | 1.1
CCOC(=O)NC1=C(C#N)C=Nc2ccccc2N1 | 23*
COC(=O)c1ccc(C2C(C(=O)OC3CCCCC3)=C(C)NC3=C2C(=O)CCC3)cc1 (centres undefined) | 0
SMILES | Dicer inh
Cc1cccc(N=C(NO)c2ccccc2)c1 | -3.8
O=C(c1ccco1)c1cn(CCOc2ccc(Cl)cc2)c2ccccc12 | -0.39
Nc1ccc(-c2nc3cc(N)ccc3o2)cc1 | -0.37
Cc1cc(NS(=O)(=O)c2ccc(NS(=O)(=O)c3cc(C)c(Cl)cc3C)cc2)no1 | -0.44
Clc1ccc2c(c1)c1cc(Cl)ccc1n2CN1CCCCC1 | 1.5
Cc1cc(C)n(-c2ccccc2)c2nn(-c3ccccc3)c(=O)c1-2 | -0.91
O=C(c1cc(-c2ccc3c(c2)OCO3)nc2ccccc12)N1CCN(Cc2ccc3c(c2)OCO3)CC1 | 1.4
O=c1[nH]c(SCc2ccc(Cl)cc2Cl)nc2ccccc12 | 3.7*
Cc1ccc2c(c1)C(=O)C(=O)N2CCOc1ccc(Br)cc1 | 0.93
CN(C)c1ncnc2c1[nH]c1ccccc12 | 3.5*
O=C1CC(c2ccccc2F)Cc2nc(N3CCN(c4ccccn4)CC3)ncc21 (centres undefined) | 1.5
COc1cc(C2c3c(oc4ccccc4c3=O)C(=O)N2Cc2ccc(F)cc2)ccc1O (centres undefined) | 1.1
O=S(=O)(O)c1ccc2nc(-c3ccccc3)[nH]c2c1 | 0.87
O=C1CSC(=Nc2cc(Cl)cc(Cl)c2)N1Cc1cccs1 | 1
Cc1ccc(Sc2ncccc2C2=N/C(=C\N(C)C)C(=O)O2)cc1 | -0.39
COC(=O)C1=C(C)NC2=C(C(=O)CC(c3ccc(OC)c(OC)c3)C2)C1c1ccc(F)cc1 (centres undefined) | 4.5*
CCc1cn(C(=O)c2ccccc2F)nc1-c1c(F)cccc1F | -1
Cc1cc(C)c(NS(=O)(=O)c2ccc3[nH]c(=O)[nH]c3c2)c(C)c1 | 1.9
COc1ccc(-c2nc(-c3ccc(Cl)cc3)no2)cc1 | 4.2*
COc1ccc(S(=O)(=O)N2CCN(C)CC2)c2ccccc12 | 6.1*
CN(C)/C=N/c1c(C#N)cnn1-c1ccc(Cl)cc1 | -1.2
O=c1oc(-c2cccc(Cl)c2)nc2ccccc12 | 0.1
N#Cc1cn(-c2ccccc2Cl)c(=O)[nH]c1=O | -0.6
COCCCNC(=S)NNC(=S)Nc1ccccc1 | 3.6*
Cc1ccccc1C1C2=C(Nc3c1c(=O)[nH]c(=O)n3C)c1ccccc1C2=O (centres undefined) | -1.7
SMILES | Dicer inh
CCOC(=O)c1c(NC(=O)Nc2ccc(C)cc2)sc2c1CCN(C)C2 | 2.1
COc1ccc(C2Nc3cccc4cccc(c34)N2)cc1Br | 4.9*
COCCOC(=O)c1c(C)oc2ccc(OCC(=O)c3ccc(Br)cc3)cc12 | -0.46
CCOC(=O)c1c(NC(=O)Nc2ccccc2)nc(SC)n1-c1ccccc1OC | -1.1
Cc1onc(-c2c(F)cccc2Cl)c1-c1ncc(-c2ccc(Br)cc2)o1 | -1.6
CC(C)(CCOC(=O)c1cc2ccccc2oc1=O)Nc1ccc(C(F)(F)F)cc1[N+](=O)[O-] | 0
Nc1nc(Nc2cccc(F)c2)sc1C(=O)c1ccc(F)cc1 | 3.2
CCOc1cc(C2Nc3ccccc3-c3cc(C)nn32)ccc1O (centres undefined) | 0.18
CCOc1ccc(Nc2nc3ccccc3c(=O)s2)cc1 | 0.49
NNC(=O)OC12CC3CC(CC(C3)C1)C2 | -0.77
CCOc1cc(C2C(C#N)=C(N)Oc3n[nH]c(C(C)(C)C)c32)ccc1O (centres undefined) | 2.7
O=c1oc(-c2cccs2)nc2sc3c(c12)CCCCC3 | 0.26
COC(=O)c1ccc(Oc2ncnc3scc(-c4ccccc4)c23)o1 | 0.94
CC1CN=C(SCc2ccccc2)N1 (centres undefined) | 1.1
CC(C)(C)c1ccc(-c2nc(NC(=O)CSc3ncn[nH]3)ns2)cc1 | 7.1*
Cc1cc(C)cc(Oc2coc3cc(O)ccc3c2=O)c1 | 4.3*
O=C1c2ccccc2-c2nc3cc(Cl)ccc3nc21 | -0.16
CN(C)c1ccc(/C=C(\C#N)C(N)=O)c(Cl)c1 | -0.64
Cc1cc(C)c(S(=O)(=O)N(C(=O)c2cccnc2)c2ccc3oc(=O)sc3c2)cc1C | 11*
O=C1C2C3c4ccccc4C(c4ccccc43)C2C(=O)N1c1ccncc1 (centres undefined) | 0.19
NC(=O)c1sc2nc3c(cc2c1N)CCCC3 | -1.7
CN(C)c1ccc(C2C(C#N)=C3N=C(N)c4ccccc4N3C3=C2C(=O)CC(C)(C)C3)cc1 (centres undefined) | 6.9*
Cc1c(OCc2ccc(Cl)c(Cl)c2)ccc(C(=O)/C=C/N(C)C)c1O | -0.52
Cc1c(Sc2ccc(Cl)cc2)cnn1C(=O)c1ccccc1 | -0.85
O=C(O)c1ccc2c(c1)[C@@H]1C=CC[C@@H]1[C@H](c1ccccc1Br)N2 | 3.1*
SMILES | Dicer inh
CCOC(=O)c1ccc2[nH]c(-c3ccccc3)cc(=O)c2c1 | 0.93
CCCNC(=O)Nc1n[nH]c(Nc2ccc(Cl)cc2)n1 | 2.4
O=C(O)CC1(CC(=O)N2CCC(n3cccc3)CC2)CCCC1 | -0.64
COc1cc([N+](=O)[O-])c(OC)cc1SCc1n[nH]c(=S)n1-c1cccc(Cl)c1C | -2.4
C=C(C)c1cccc(C(C)(C)NC(=O)NCCc2ccc(F)cc2)c1 | -1.1
Oc1ccc2ncccc2c1C(Nc1ccccn1)c1ccc(Br)cc1 (centres undefined) | 1.4
Cc1onc(-c2c(Cl)cccc2Cl)c1C(=O)ONC(=O)C(C)(C)C | 0.7
